According to PubChem BioAssay (NCATS):
Several values for one entry are separate records, joined by “and”; a condition that tells them apart may be missing. Equal entries are not always repeated. Unmarked numbers belong to inactive results. Inconclusive results are not listed. A call without a number means that no potency is given here. Activity calls are given as the source filed them. Unless noted, calls come from the whole dose curve; as a rule, active = well fitted curve in the direction sought with a large enough effect; inconclusive = small, poorly fitted or top-dose-only effect, or another doubt; inactive = no such curve, though single readings can be large; an effect the other way counts as inactive or inconclusive.

Assays:
[1] = Cell Viability - LYMP2-001 (AID 921); note: nearly all actives have a fitted effect of over 70% in size; note: potency is the fitted concentration of half-maximal effect
Summary of the method: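 Human lymphoblastoid cells (Coriell), 2500 per well, were preincubated 5 hr at 37 C, then exposed to compounds in complete medium for 24 hr at 37 C. Cellular ATP was read by CellTiter-Glo luminescence; AC50 from Hill fits of concentration-response data.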

[2] = MultiTox-Fluor Cytotoxicity Assay - LYMP1-002 - Dead Cells (AID 960); note: nearly all actives have a fitted effect of over 60% in size; note: potency is the fitted concentration of half-maximal effect
Summary of the method: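 Dead-cell fluorescence (Ex/Em 485/520) after 16 h compound exposure at 37 C of LYMP1-002 lymphoblastoid cells in complete medium; AC50 by Hill equation, with data scaled between DMSO and 15 uM tetraoctylammonium bromide.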

[3] = Cell Viability - LYMP2-015 (AID 971); note: nearly all actives have a fitted effect of over 55% in size; note: potency is the fitted concentration of half-maximal effect
Summary of the method: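 Cytotoxicity readout: decrease in intracellular ATP (CellTiter-Glo luminescence) in 2500 LYMP2-015 lymphoblastoid cells/well after 24 h compound exposure at 37 C. Concentration-response data fitted with the standard Hill equation to give AC50.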

[4] = Cell Viability - LYMP2-002 (AID 977); note: potency is the fitted concentration of half-maximal effect
Summary of the method: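 Human lymphoblastoid cells, 2500/well, complete medium; 5 h 37 C settle; compound 24 h 37 C; CellTiter-Glo, 30 min RT; luminescence. Decrease in ATP = cytotoxicity; AC50 via Hill equation.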

[5] = Cell Viability - LYMP2-008 (AID 980); note: nearly all actives have a fitted effect of over 60% in size; note: potency is the fitted concentration of half-maximal effect
Summary of the method: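 Cytotoxicity determined from ATP-dependent luciferase luminescence (CellTiter-Glo) following 24 h compound exposure of human lymphoblastoid LYMP2-008 cells at 37 C. Concentration-response data fitted to the Hill equation to give AC50.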

[6] = Cell Viability - LYMP2-012 (AID 982);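 note: cellular ATP by luciferase luminescence where a drop means cytotoxicity; cells exposed to compound for one day before reading; nearly all actives have a fitted effect of over 55% in size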; note: potency is the fitted concentration of half-maximal effect
[7] = Cell Viability - LYMP2-018 (AID 985); note: nearly all actives have a fitted effect of over 50% in size; note: potency is the fitted concentration of half-maximal effect
Summary of the method: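 Viability read as CellTiter-Glo luminescence (cellular ATP) after 24 hr compound exposure at 37 C of 2500 LYMP2-018 lymphoblastoid cells/well, pre-plated 5 hr. Hill-equation modelling gave AC50.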

[8] = Cell Viability - LYMP2-020 (AID 986); note: nearly all actives have a fitted effect of over 55% in size; note: potency is the fitted concentration of half-maximal effect
Summary of the method: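 Cytotoxicity in qHTS format: luminescent ATP readout from CellTiter-Glo after 24 h compound exposure at 37 C in complete medium. LYMP2-020 lymphoblastoid cells were seeded at 2500/well; concentration-response data fitted to the Hill equation for AC50.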

[9] = Cell Viability - LYMP2-022 (AID 987); note: nearly all actives have a fitted effect of over 55% in size; note: potency is the fitted concentration of half-maximal effect
Summary of the method: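 Cytotoxicity read as decreased cellular ATP (CellTiter-Glo luminescence, 30 min room temperature) after 24 hours compound exposure of 2500 lymphoblastoid LYMP2-022 cells/well at 37 C. Concentration-response data fitted with standard Hill equation for AC50.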

[10] = Cell Viability - LYMP2-024 (AID 988); note: nearly all actives have a fitted effect of over 60% in size; note: potency is the fitted concentration of half-maximal effect
Summary of the method: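 Cytotoxicity was taken as a decrease in ATP (CellTiter-Glo luminescence) after 24 hr compound exposure at 37 C of LYMP2-024 lymphoblastoid cells, 2500 cells/well. Concentration-response data were fitted to the Hill equation to give AC50.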

[11] = molecular target: Thyroid hormone receptor beta (Homo sapiens) (UniProt P10828); assay: qHTS assay for small molecule agonists of thyroid hormone receptor beta signaling (AID 588545; calls by dose curve)
Summary of the method: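 Cells (2500/well) were seeded, incubated 4 hrs at 37 C, dosed with a compound series, incubated 18 hrs, loaded with CCF4 dye for 2 hrs at RT, then read for fluorescence. Data were scaled between DMSO (0%) and 10 nM T3 (100%).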

[12] = qHTS assay for small molecule disruptors of the mitochondrial membrane potential - 1 hr assay (AID 651754; calls by dose curve; note: nearly all actives have a fitted effect of over 35% in size; note: potency is the fitted concentration of half-maximal effect)
Summary of the method: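 Mitochondrial potential in living HepG2 cells after 1 hr compound treatment at 37C was read with Mito-MPS dye added for a further 30 min. Red aggregate and green monomer fluorescence were measured; loss of potential leaves dye as cytoplasmic monomers.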

[13] = qHTS assay for environmental chemicals that activate the Aryl hydrocarbon Receptor (AhR) signaling pathway (AID 651777); settings: 1A2-DRE human hepatoma cells, luciferase, 24 h; activation: stronger effect = higher value; note: nearly all actives have a fitted effect of over 15% in size; note: potency is the fitted concentration of half-maximal effect
Summary of the method: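 Stable CYP1A2 promoter/DRE-luciferase human hepatoma line treated 24 hr; One-Glo luminescence, 30 min RT.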

[14] = molecular target: Nuclear receptor ROR-gamma (Homo sapiens) (UniProt P51449); assay: qHTS assay for small molecule antagonists of the retinoid-related orphan receptor gamma (ROR-gamma) signaling pathway (AID 651802); note: nearly all actives have a fitted effect of over 60% in size; note: potency is the fitted concentration of half-maximal effect
Summary of the method: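 Luminescence (One-Glo, 30 min RT) measured 16 h after compound addition and doxycycline induction at 37C. Reporter: RORE-luciferase under TET-inducible ROR-gamma in CHO cells.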

[15] = qHTS assay for small molecule agonists of the antioxidant response element (ARE) signaling pathway measured by Nrf2-dependant transcriptional activity (AID 720636; active = well fitted curve in the direction sought with a large enough effect in the repeat runs; an effect the other way counts as inactive or inconclusive;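 note: HepG2 cells with an ARE-driven luciferase reporter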)
Summary of the method: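 Reporter gene assay, HepG2 ARE-luc: 16 hr compound, 37 C, 5% CO2; read-out luciferase luminescence.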

[16] = qHTS assay for small molecule antagonists of the retinoid-related orphan receptor gamma (ROR-gamma) signaling pathway - cell viability counter screen (AID 720652; active = well fitted curve in the direction sought with a large enough effect in the repeat runs; an effect the other way counts as inactive or inconclusive;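 note: compound exposure lasted 16 hr before ATP read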; note: potency is the fitted concentration of half-maximal effect)
Summary of the method: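 Cytotoxicity counter screen: intracellular ATP (CellTiter-Glo luminescence) measured in the doxycycline-induced CHO RORE-luciferase reporter line after 16 hr compound exposure at 37 C, 5% CO2.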

[17] = molecular target: Nuclear receptor subfamily 1 group I member 2 (Rattus norvegicus) (UniProt Q9R1A7); assay: qHTS assay for small molecule activators of the rat pregnane X receptor (rPXR) signaling pathway (AID 651751; call rule not given here); settings: rPXR reporter cells, luciferase (One-Glo), 24 h
[18] = molecular target: Voltage-gated inwardly rectifying potassium channel KCNH2 (Homo sapiens) (UniProt Q12809); assay: qHTS Assay for Small Molecule Inhibitors of the Human hERG Channel Activity (AID 588834);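 note: lower thallium flux fluorescence means stronger hERG block; nearly all actives have a fitted effect of over 50% in size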; note: potency is the fitted concentration of half-maximal effect
Summary of the method: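 In hERG-transduced U2OS cells, dye-loaded for 1 hr at room temperature in dark, test compounds incubated 10 min at 37 °C before thallium stimulation. AC50 values derived by Hill modelling of concentration-response.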

[19] = MultiTox-Fluor Cytotoxicity Assay - LYMP1-001 - Live Cells (AID 947)
[20] = Cell Viability - LYMP2-005 (AID 967); note: potency is the fitted concentration of half-maximal effect
Summary of the method: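 CellTiter-Glo luminescence (cellular ATP) read-out; LYMP2-005 lymphoblastoid cells, 2500/well, 5 h pre-incubation, then 24 h compound exposure at 37 C in complete medium. Tetraoctylammonium bromide positive control; AC50 by standard Hill fit.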

Thyroid hormone receptor beta (Homo sapiens), sequence (P10828 whole entry, looked up): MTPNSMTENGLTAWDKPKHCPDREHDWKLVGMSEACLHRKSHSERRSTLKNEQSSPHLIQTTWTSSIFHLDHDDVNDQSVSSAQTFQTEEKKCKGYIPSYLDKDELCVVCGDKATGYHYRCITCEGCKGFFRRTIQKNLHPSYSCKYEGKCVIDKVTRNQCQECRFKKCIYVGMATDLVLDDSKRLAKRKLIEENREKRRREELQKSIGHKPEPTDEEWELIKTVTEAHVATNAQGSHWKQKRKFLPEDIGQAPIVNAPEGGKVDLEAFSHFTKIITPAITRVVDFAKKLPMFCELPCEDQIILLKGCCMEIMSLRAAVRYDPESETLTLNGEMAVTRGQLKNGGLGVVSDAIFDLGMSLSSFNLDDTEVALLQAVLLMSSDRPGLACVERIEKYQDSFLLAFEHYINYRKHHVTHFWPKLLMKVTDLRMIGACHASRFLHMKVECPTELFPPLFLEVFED
Nuclear receptor subfamily 1 group I member 2 (Rattus norvegicus), sequence (Q9R1A7 whole entry, looked up): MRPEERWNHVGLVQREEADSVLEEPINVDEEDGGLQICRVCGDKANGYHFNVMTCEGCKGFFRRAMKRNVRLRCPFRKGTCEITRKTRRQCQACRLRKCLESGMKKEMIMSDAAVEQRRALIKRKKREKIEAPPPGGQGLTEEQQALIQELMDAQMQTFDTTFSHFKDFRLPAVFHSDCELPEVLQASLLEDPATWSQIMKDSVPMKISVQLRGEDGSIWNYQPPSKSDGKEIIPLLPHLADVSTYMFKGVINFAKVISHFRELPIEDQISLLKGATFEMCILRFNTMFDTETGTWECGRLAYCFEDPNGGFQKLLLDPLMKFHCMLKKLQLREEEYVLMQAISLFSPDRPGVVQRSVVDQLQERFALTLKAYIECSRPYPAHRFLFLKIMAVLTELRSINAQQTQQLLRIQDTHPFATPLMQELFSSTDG
Nuclear receptor ROR-gamma (Homo sapiens), sequence (P51449 whole entry, looked up): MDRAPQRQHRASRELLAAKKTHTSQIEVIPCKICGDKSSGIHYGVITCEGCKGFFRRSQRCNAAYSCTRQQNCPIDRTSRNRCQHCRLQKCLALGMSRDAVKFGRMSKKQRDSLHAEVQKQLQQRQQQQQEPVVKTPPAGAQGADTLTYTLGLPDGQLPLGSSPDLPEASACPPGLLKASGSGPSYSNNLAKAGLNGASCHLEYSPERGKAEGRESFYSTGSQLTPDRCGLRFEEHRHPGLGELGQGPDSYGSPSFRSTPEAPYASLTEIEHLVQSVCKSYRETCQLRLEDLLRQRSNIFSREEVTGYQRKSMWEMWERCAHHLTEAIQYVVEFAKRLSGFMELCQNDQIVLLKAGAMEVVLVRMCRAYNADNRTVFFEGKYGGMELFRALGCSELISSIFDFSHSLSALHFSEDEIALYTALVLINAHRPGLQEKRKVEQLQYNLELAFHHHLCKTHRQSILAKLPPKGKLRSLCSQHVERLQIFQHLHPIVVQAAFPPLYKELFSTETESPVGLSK
Voltage-gated inwardly rectifying potassium channel KCNH2 (Homo sapiens), sequence (Q12809 whole entry, looked up): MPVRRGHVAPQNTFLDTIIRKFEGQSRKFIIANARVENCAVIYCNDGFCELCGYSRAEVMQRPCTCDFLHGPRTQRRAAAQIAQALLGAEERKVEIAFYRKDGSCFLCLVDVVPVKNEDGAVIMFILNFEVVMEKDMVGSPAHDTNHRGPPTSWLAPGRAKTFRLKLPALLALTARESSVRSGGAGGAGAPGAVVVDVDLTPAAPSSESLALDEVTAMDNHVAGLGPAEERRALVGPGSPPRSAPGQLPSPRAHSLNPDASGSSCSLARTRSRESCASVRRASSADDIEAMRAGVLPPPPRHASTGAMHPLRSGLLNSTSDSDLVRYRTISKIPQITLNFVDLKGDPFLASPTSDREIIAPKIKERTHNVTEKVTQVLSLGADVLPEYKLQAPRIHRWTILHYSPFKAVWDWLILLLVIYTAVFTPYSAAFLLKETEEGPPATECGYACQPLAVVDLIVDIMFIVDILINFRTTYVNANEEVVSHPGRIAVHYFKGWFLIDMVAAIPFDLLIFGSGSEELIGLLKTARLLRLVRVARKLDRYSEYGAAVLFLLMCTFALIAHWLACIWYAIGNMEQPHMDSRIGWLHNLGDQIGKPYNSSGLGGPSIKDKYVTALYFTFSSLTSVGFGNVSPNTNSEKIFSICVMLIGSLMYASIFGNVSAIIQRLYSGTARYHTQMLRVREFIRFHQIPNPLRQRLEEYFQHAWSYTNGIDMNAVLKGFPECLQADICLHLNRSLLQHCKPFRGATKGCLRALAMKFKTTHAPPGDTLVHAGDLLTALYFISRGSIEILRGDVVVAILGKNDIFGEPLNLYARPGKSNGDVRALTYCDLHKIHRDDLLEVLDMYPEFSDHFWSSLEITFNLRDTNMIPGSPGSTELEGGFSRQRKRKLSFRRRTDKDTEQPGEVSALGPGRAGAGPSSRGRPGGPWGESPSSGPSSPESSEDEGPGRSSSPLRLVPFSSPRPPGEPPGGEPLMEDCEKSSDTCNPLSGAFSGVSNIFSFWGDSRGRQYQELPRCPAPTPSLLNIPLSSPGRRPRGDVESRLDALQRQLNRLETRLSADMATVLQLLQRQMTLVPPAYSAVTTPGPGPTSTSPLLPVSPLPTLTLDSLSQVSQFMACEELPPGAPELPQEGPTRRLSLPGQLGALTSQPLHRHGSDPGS

CN1[C@H]2CC(OC(=O)[C@H](CO)c3ccccc3)C[C@H]1[C@H]1O[C@H]12 (stereo not given in full)
Potency [1]: inactive
Potency [2]: inactive
Potency [3]: inactive
Potency [4]: inactive
Potency [5]: inactive
Potency [6]: inactive
Potency [7]: inactive
Potency [8]: inactive
Potency [9]: inactive
Potency [10]: inactive
outcome [11]: inactive
Potency [12]: inactive
activation [13]: -0.0972% and -0.778%
Potency [14]: inactive
Potency [15]: inactive
Potency [16]: inactive
max response [17]: -5.42% and 5.83%

C=CC(=O)OCC(CO)(COC(=O)C=C)COC(=O)C=C
outcome [11]: inactive
Potency [18]: inactive
activation [13]: 2.52% and -1.81%
max response [17]: -14.2%

O=C(/C=C/c1ccc(O)c(O)c1)OC1C[C@](O)(C(=O)O)C[C@@H](O)[C@H]1O (stereo not given in full)
Potency [1]: inactive
Potency [19]: inactive
Potency [2]: inactive
Potency [20]: inactive
Potency [3]: inactive
Potency [4]: inactive
Potency [5]: inactive
Potency [6]: inactive
Potency [7]: inactive
Potency [8]: inactive
Potency [9]: inactive
Potency [10]: inactive
outcome [11]: inactive
Potency [18]: inactive
Potency [12]: inactive
Potency [14]: inactive
Potency [15]: inactive
Potency [16]: inactive
max response [17]: -2.65% and 8.84%

Cc1cccc(O)c1C
Potency [1]: inactive
Potency [19]: inactive
Potency [2]: inactive
Potency [20]: inactive
Potency [3]: inactive
Potency [4]: inactive
Potency [5]: inactive
Potency [6]: inactive
Potency [7]: inactive
Potency [8]: inactive
Potency [9]: inactive
Potency [10]: inactive
outcome [11]: inactive
Potency [18]: inactive
Potency [12]: inactive
activation [13]: -0.837%
Potency [14]: inactive
Potency [15]: inactive
Potency [16]: inactive
max response [17]: -0.434%

CC/C(=C(\c1ccccc1)c1ccc(OCCN(C)C)cc1)c1ccc(O)cc1
Potency [12]: inactive
activation [13]: -5.29%

CCCCCC/C(C=O)=C\c1ccccc1
Potency [1]: inactive
Potency [19]: inactive
Potency [2]: inactive
Potency [20]: inactive
Potency [3]: inactive
Potency [4]: inactive
Potency [5]: inactive
Potency [6]: inactive
Potency [7]: inactive
Potency [8]: inactive
Potency [9]: inactive
Potency [10]: inactive
outcome [11]: inactive
Potency [12]: inactive
activation [13]: -0.354%
Potency [14]: inactive
Potency [15]: inactive
Potency [16]: inactive
max response [17]: -2.08%

CN(C)c1ccc(C2(c3ccc(N(C)C)cc3)OC(=O)c3cc(N(C)C)ccc32)cc1
Potency [1]: inactive
Potency [19]: inactive
Potency [3]: inactive
Potency [4]: inactive
Potency [5]: inactive
Potency [6]: inactive
Potency [7]: inactive
Potency [8]: inactive
Potency [9]: inactive
Potency [10]: inactive
activation [13]: -0.148%
Potency [14]: inactive
Potency [15]: inactive
Potency [16]: inactive
max response [17]: -2.55%

Oc1ccc2cc(SSc3ccc4cc(O)ccc4c3)ccc2c1
Potency [2]: inactive
Potency [6]: 50.1 µM (active)
outcome [11]: inactive
Potency [18]: 44.7 µM (active)
Potency [12]: 66.8 µM (active)
max response [17]: -6.62%

C/C=C1\C(=O)C[C@H]2[C@@H]3CCC4=CC(=O)CC[C@]4(C)[C@H]3CC[C@]12C
Potency [19]: inactive
Potency [2]: 25.1 µM (active)
Potency [20]: inactive
Potency [3]: inactive
Potency [4]: inactive
outcome [11]: inactive
Potency [18]: 35.5 µM (active)
Potency [12]: inactive
activation [13]: -0.115%
Potency [14]: 33.5 µM (active)

C=C(C)c1ccccc1
Potency [1]: inactive
Potency [19]: inactive
Potency [2]: inactive
Potency [20]: inactive
Potency [3]: inactive
Potency [4]: inactive
Potency [5]: inactive
Potency [6]: inactive
Potency [7]: inactive
Potency [8]: inactive
Potency [9]: inactive
Potency [10]: inactive
Potency [18]: inactive
Potency [12]: inactive
Potency [14]: inactive
Potency [15]: inactive
Potency [16]: inactive
max response [17]: 0.462%

O=C1OC(O)C(C(Cl)Cl)=C1Cl (stereo not given)
Potency [1]: 20 µM (active)
Potency [19]: inactive
Potency [2]: 31.6 µM (active)
Potency [20]: 15.8 µM (active)
Potency [3]: 25.1 µM (active)
Potency [4]: 25.1 µM (active)
Potency [5]: 25.1 µM (active)
Potency [6]: 20 µM (active)
Potency [7]: 25.1 µM (active)
Potency [8]: 25.1 µM (active)
Potency [9]: 15.8 µM (active)
Potency [10]: 12.6 µM (active)
Potency [18]: inactive
Potency [12]: inactive
activation [13]: -0.209%
Potency [16]: 26.6 µM (active)
max response [17]: -3.61%

CO[C@H]1/C=C/O[C@@]2(C)Oc3c(C)c(O)c4c(O)c(c5c(c4c3C2=O)NC2(CCN(CC(C)C)CC2)N=5)=NC(=O)/C(C)=C\C=C\[C@H](C)[C@H](O)[C@@H](C)[C@@H](O)[C@@H](C)[C@H](OC(C)=O)[C@@H]1C
Potency [19]: inactive
Potency [2]: inactive
Potency [4]: inactive
Potency [5]: inactive
outcome [11]: inactive
Potency [18]: inactive
Potency [12]: inactive
activation [13]: -1.73%
Potency [14]: inactive
Potency [15]: inactive
Potency [16]: inactive
max response [17]: 7.05%

O=C(OCC(COC(=O)c1ccccc1)(COC(=O)c1ccccc1)COC(=O)c1ccccc1)c1ccccc1
Potency [1]: inactive
Potency [19]: inactive
Potency [20]: inactive
Potency [3]: inactive
Potency [4]: inactive
Potency [5]: inactive
Potency [6]: inactive
Potency [7]: inactive
Potency [8]: inactive
Potency [9]: inactive
Potency [10]: inactive
Potency [18]: inactive
activation [13]: -0.471%
Potency [14]: inactive
Potency [15]: inactive
Potency [16]: inactive

c1ccc2c(c1)-c1cccc3c1c-2cc1ccccc13
Potency [1]: inactive
Potency [19]: inactive
Potency [2]: inactive
Potency [20]: inactive
Potency [3]: inactive
Potency [4]: inactive
Potency [5]: inactive
Potency [6]: inactive
Potency [7]: inactive
Potency [8]: inactive
Potency [9]: inactive
Potency [10]: inactive
Potency [18]: inactive
Potency [12]: inactive
Potency [13]: 7.08 µM (active)

c1ccc2c(c1)ccc1cc3c(ccc4ccccc43)cc12
Potency [1]: inactive
Potency [19]: inactive
Potency [2]: inactive
Potency [20]: inactive
Potency [3]: inactive
Potency [4]: inactive
Potency [5]: inactive
Potency [6]: inactive
Potency [7]: inactive
Potency [8]: inactive
Potency [9]: inactive
Potency [10]: inactive
Potency [18]: inactive
Potency [12]: inactive
Potency [16]: inactive
